The structures appear in SMILES notation. The campaign covered roughly 63,000 compounds. About 1,100 (1.7%) were called active. This excerpt belongs to a sample that is enriched for actives. Potency and affinity values are given separately. Values without a mark were called inactive.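 Rule for the calls: active = compounds whose percent cytotoxicity in the single-dose primary screen, scaled between solvent and toxic-drug controls, exceeds 50; inactive = the rest.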

The experiment can be described thus: cytotoxicity in KRAS-transformed pancreatic duct cells, primary screen, cell-based, fluorescence, HTS (AID 431).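 Note: 0% = DMSO solvent wells and 100% = doxorubicin-treated wells.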 Conditions: HPDE-C7K KRASV12 cells, Alamar Blue viability, 48 h; at 10 µM; hits give high values. (In general: Alamar Blue is a resazurin reagent that responds to reducing activity.)
On to `Cc1cc(N2CCN(C(=O)c3ccco3)CC2)n2nc(-c3cccc(Cl)c3)cc2n1`, for which the cytotoxicity is 2%. Next, `COc1ccc(-c2nsc3c(N4CCN(S(=O)(=O)c5ccccc5)CC4)ncnc23)cc1`: 56.4% (active).

For `CCCC(=O)NCCCCNC(=O)CCC`, the cytotoxicity was -12.2%. Next, `CCNc1nc(NC(C)C)nc(N(C#N)Cc2ccccc2)n1`: 3%. Next, `CCOC(=O)c1c(CNCCN(CC)CC)n(C)c2cc(Br)c(OC)cc12`: 71.2% (active); `O=S(=O)(c1ccc(-c2ccccc2)cc1)N1CCOCC1`: 3.5%.

In the case of `COc1cccc(C2=CC(c3cc(OC)ccc3OC)n3nnnc3N2)c1` (centres undefined), the cytotoxicity is 65.1% (active). For `Cn1c(-c2cc(Br)ccc2O)n[nH]c1=S`, the cytotoxicity is 0.6%. In the case of `CCn1c(NC2CCCCC2)nc2ccccc21` it was 15.1%; in that of `CCOc1ccc2nc(C(C)O)[nH]c2c1` (centres undefined), 5.3%. Turning to `COCCNC(=O)CN1CCC(NC(=O)Nc2ccccc2)CC1`, the cytotoxicity is -1%.

In the case of `CCc1cccc(CC)c1N(COC)C(=O)Cn1c(CO)nc2ccccc21`, the cytotoxicity is -6.1%. For `COc1ccc(NC(=O)CS(=O)CC(=O)NCc2cccc(C(F)(F)F)c2)cc1` (centres undefined), the cytotoxicity was 1%. Take `c1ccc(Nc2ncnc3c2oc2ccccc23)cc1`: the cytotoxicity is -10%. Next, `Cc1nc2sc(C(c3ccccc3)N3CCN(CCO)CC3)c(O)n2n1` (centres undefined): -1.5%; `O=C(NCc1ccccn1)c1ccc(/C=N/O)nc1`: 0.9%. Next, `COc1ccc(S(=O)(=O)NC2CCCC2)cc1Br`: 8.9%. In the case of `Clc1ccc(OCc2nc(-c3ccccn3)n[nH]2)cc1` it was 47.8%; in that of `Cc1nn(Cc2ccc(C(=O)NC3CCCCC3)o2)c(C)c1Br`, 10.5%.

For the molecule `CCN(CC)S(=O)(=O)c1ccc(NC(=O)Cn2cnc3ccccc3c2=O)cc1`, the cytotoxicity was -6.7%. In the case of `Cc1cc(-c2ccccc2)nc(=O)[nH]1` it was -3%. Next, `N#Cc1cc(C(=O)c2cc(Br)ccc2O)cn(C2CC2)c1=O`: 10.6%; `CCN1CCN(c2ccc(NC(=O)c3cccc4ncccc34)cc2)CC1`: -12.5%. Next, `COc1ccccc1NC(=O)N1CCN(c2ccccc2F)CC1`: 8%.

`CCc1ccc(-c2nc(CN3CCCC(C(=O)NCCc4ccc(OC)c(OC)c4)C3)c(C)o2)cc1` (centres undefined): the cytotoxicity is 5.5%.

For the molecule `C=CCc1ccccc1OCC(O)CN1CCN(c2ccccc2OC)CC1` (centres undefined), the cytotoxicity was 6.9%. As for `CC(C)CNC(=O)c1c(N)n(/N=C/c2ccccn2)c2nc3ccccc3nc12`, the cytotoxicity is 1.7%.

Regarding `C=CCNc1nc(N2CCCCC2)c(C#N)c2c1CN(Cc1ccccc1)CC2`, the cytotoxicity is -1.7%. Next, `O=C(CN(C1CCCCC1)S(=O)(=O)c1ccc(Cl)cc1)NCc1cccnc1`: -28.1%; `CSc1ccccc1NC(=O)c1ccco1`: 4.6%. Next, `CCOC(=O)C1C2C=CC3(CN(Cc4cccs4)C(=O)C13)O2` (centres undefined): 4.9%; `CCOC(=O)c1c(N)sc(C(=O)Nc2ccc3c(c2)OCO3)c1C`: 19.8%.

As to `CCn1c(Cc2ccccc2)nnc1SCC(=O)Nc1nc2ccccc2s1`, the cytotoxicity was 8.8%. Next, `O=C(Nc1cnn(Cc2ccc(Cl)cc2)c1)c1cnccn1`: -2.7%; `Nc1c(C(=O)NCCN2CCOCC2)c2nc3ccccc3nc2n1CCc1ccccc1`: 18.1%; `COc1ccccc1-c1cc(C(F)(F)F)nc(S(=O)(=O)CCCC(=O)NC(C)C)n1`: -3.9%. Take `Cc1cc(N2C(=O)C(O)=C(C(=O)c3ccco3)C2c2cccnc2)no1` (centres undefined): the cytotoxicity is -10.4%. Next, `COc1ccc(CCNC(=O)CC2Nc3cc(C)c(C)cc3NC2=O)cc1OC` (centres undefined): 0%; `CCOC(=O)N1CCN(c2c(N3CC=C(c4ccccc4)CC3)c(=O)c2=O)CC1`: -2.9%; `COc1ccc(-n2nnnc2S(=O)(=O)Cc2ccc(C(=O)O)cc2)cc1`: 2.6%. As to `CCCc1cc(C(=O)Nc2ccc(C)cc2)no1`, the cytotoxicity is -1.5%. In the case of `O=C(COc1ccccc1)N1CCN(c2ncnc3c2cnn3-c2ccccc2)CC1` it was 5.3%; in that of `COc1ccc(N2C(=O)CC(Sc3nccc(C)n3)C2=O)cc1` (centres undefined), 9.4%. On to `COc1ccc(-c2nnc3sc(-c4cccs4)nn23)cc1OC`, for which the cytotoxicity is 11.7%. Next, `Cc1ccc(C)c(Cn2c(=O)n(CCC(=O)NCc3ccco3)c(=O)c3ccccc32)c1`: 3%; `Cc1cccn2c(=O)c(C=Nc3ccccc3)c(NCc3ccco3)nc12`: -13.4%; `CCOC(=O)c1sc(NC(=O)CSc2nc3c(cc2C#N)CCCCCC3)c(C#N)c1C`: 81.6% (active).

As for `CCOc1c(Br)cc(CNc2ncn[nH]2)cc1OC`, the cytotoxicity is 2.8%. Next, `COc1cccc(-c2nc(N3CCCCC3C)c3ccccc3n2)c1O` (centres undefined): 63.1% (active); `Cc1ccc2cc(CN(Cc3ccccc3)Cc3nnnn3C3CCCC3)c(=O)[nH]c2c1`: 56.3% (active). In the case of `O=c1oc2ccccc2n1CCn1c2ccccc2c2nc3ccccc3nc21` it was 14.9%; in that of `COc1ccc(C2NC(=O)c3n[nH]c(C)c32)c(OC)c1` (centres undefined), 2.8%; in that of `CCc1nnc(NC(=O)c2ccc(NS(=O)(=O)c3ccccc3)cc2)s1`, -18.3%. In the case of `Cc1csc(NC(=O)CSc2ncnc3c2cnn3-c2ccccc2Cl)n1` it was 31.8%; in that of `O=C(c1ccco1)N1CCN(c2nc(C3CC3)nc3sc4c(c23)CCCC4)CC1`, 50.9% (active); in that of `COc1ccc(-n2c(Cc3cccn3C)nnc2SCC(=O)Nc2ccc(Cl)cc2)cc1`, 48.9%.

As to `COc1ccc(CCNS(=O)(=O)c2ccc3c(c2)CCN3C(=O)C2CC2)cc1OC`, the cytotoxicity was -6.7%. Next, `Cc1cc(C(=O)NCCN2CCN(c3cccc(Cl)c3)CC2)n(-c2ccccc2)n1`: 60.3% (active); `c1ccc(-c2oc3ncnc(NCCN4CCOCC4)c3c2-c2ccccc2)cc1`: 42%; `O=C1c2oc3ccccc3c(=O)c2C(c2cccc(Br)c2)N1Cc1ccco1` (centres undefined): 5.4%.

Regarding `CC(C)Oc1ccccc1C1CC(=O)Nc2cc3c(cc21)OCCO3` (centres undefined), the cytotoxicity is 45.7%. On to `O=C(CCCn1c(=S)[nH]c2cc3c(cc2c1=O)OCO3)N1CCN(c2ncccn2)CC1`, for which the cytotoxicity was -12.6%. Next, `COc1ccccc1N(CN1C(=O)c2ccccc2C1=O)C(=O)c1cccnc1`: -10%; `CC(NC(=O)CSc1ncccn1)c1ccccc1` (centres undefined): 1.8%.

The record behind these values is PubChem BioAssay AID431 (Sanford-Burnham Center for Chemical Genomics, 2006).
